# Measurements taken from PubChem BioAssay (Tox21).
# Results filed as inconclusive are left out. Activity calls are given as the source filed them. Calls come from the whole dose curve; as a rule, active = well fitted activation curve with a large enough effect in the repeat runs; inconclusive = weak or mixed curves; inactive = flat fitted curve, though single readings scatter.
# Assay: Caspase-3/7 induction in HepG2 cells by small molecules, qHTS assay (AID 1346978); note: nearly all actives have a fitted effect of over 15% in size
# Settings: HepG2 caspase-3/7 activation, Caspase-Glo luminescence, 17 h; series mostly up to 92.4 µM
# Source text: National Center for Advancing Translational Sciences [NCATS] NIH Chemical Genomics Center [NCGC] U.S. Environmental Protection Agency [EPA] National Institutes of Environmental Health Sciences [NIEHS] National Toxicology Program [NTP] Assay overview: Apoptosis is a process of programmed cell death and plays a central role in the development of multicellular organisms. It is a highly regulated process and induces cell death by activating caspases, which are the members of cysteine aspartic acid-specific protease (caspase) family. Caspases involved in apoptosis are classified by their mechanism of action as initiator caspases (caspase-2, -8, -9 and -10) and executioner caspases (caspase-3, -6, and -7). Inhibition of apoptosis results in number of cancers, autoimmune diseases, inflammatory diseases and viral infection. To identify small molecule compounds that induce apoptosis, a homogeneous, luminescent Caspase-Glo 3/7 assay was used. Wild type HepG2 cells were used to screen Tox21 libraries for identifying caspase-3/7 activity inducers.
# Assay Protocol Summary: HepG2 cells were dispensed at 2,000 per well in 5uL of culture medium into white solid bottom 1536-well plates (Corning Life Sciences, Corning, NY) using a Multidrop Combi (Thermo Scientific, Waltham, MA) dispenser. The assay plates were incubated at 37 C and 5% CO2 for 5hr, and then 23nL of compounds dissolved in DMSO and positive control were transferred using a Pintool station (Wako, San Diego, CA). The assay plates were incubated at 37C and 5% CO2 for 17hr. For caspase-3/7 activity read, 4uL of Caspase-Glo 3/7 reagent (Promega Corporation, Madison, WI) was added to each well of the assay plates using Flying Reagent Dispenser (FRD, Aurora Discovery, San Diego, CA) and incubated the assay plates at room temperature for 30min. The luminescence signal was quantified using a ViewLux plate reader (Perkin Elmer, Shelton, CT).
# % is set by controls: 0 for no effect and ±100 for the full control effect.
Structure (SMILES),caspase activation,outcome
O=C1c2ccccc2C(=O)c2cc(Cl)ccc21,-1.72% [at 8.39 µM] (inactive),
OC[C@@H](O)C(O)[C@@H](O)CO (stereo not given in full),,inactive
CCO,,inactive
COC(C)(OC)OC,,inactive
CC(=O)CCC1=C(C)CCCC1(C)C,,inactive
CCC(C(=O)OCCN1CCOC(c2ccccc2)C1C)c1ccccc1 (stereo not given),,inactive
OCC1(CO)COCOC1,,inactive
O=C(O)CCCCCC(=O)O,,inactive
O=C1OCCO1,,inactive
CC1=NN(c2ccc(S(=O)(=O)O)cc2)C(=O)C1,,inactive
COC(=O)c1ccccc1C(=O)O,,inactive
Cc1cc(-c2ccccc2)nnc1NCCN1CCOCC1,,inactive
CC(C)(CO)C(O)C(=O)NCCCO (stereo not given),,inactive
C=CC(=O)CCCCC,,inactive
CC(C)CO,,inactive
COP(=O)(O)OP(=O)(O)OC,,inactive
CN(C)CCCO[C@@H]1[C@H]2OC(C)(C)O[C@H]2O[C@@H]1C(O)CO (stereo not given in full),,inactive
O=C(CCCl)NCCc1ccccc1,,inactive
[O]=[Mo](=[O])=[O],1.23% [at 19 µM] (inactive),
COc1ccc(CCO)cc1,,inactive

Structure (SMILES),caspase activation,outcome
Cn1nnc2c(C(N)=O)ncn2c1=O,,inactive
C#CCN[C@@H]1CCc2ccccc21,,inactive
Cn1c(=O)c2c(ncn2CCO)n(C)c1=O,,inactive
Cc1cccc(Cl)c1,,inactive
CCCC(=O)OCCC(C)CCC=C(C)C (stereo not given),,inactive
O=C(Cl)c1ccccc1[N+](=O)[O-],,inactive
CCCCCCCCCOC(=O)c1ccccc1C(=O)OCCCCCCCCC,,inactive
O/N=C/C=N/O,,inactive
C/C=C(\C)C(C)=O,,inactive
CC1(C)Cc2cccc(N)c2O1,,inactive
CO/N=C(/C(=O)N[C@@H]1C(=O)N2C(C(=O)[O-])=C(C[n+]3ccn4ncccc43)CS[C@H]12)c1nsc(N)n1,,inactive
C=CC/C=C/C,,inactive
O=C(O)CSCC(=O)NC1CCSC1=O (stereo not given),,inactive
CCCCCC(C)O (stereo not given),,inactive
CO[Si](CCCn1c(=O)n(CCC[Si](OC)(OC)OC)c(=O)n(CCC[Si](OC)(OC)OC)c1=O)(OC)OC,,inactive
CC1(C)CC(OC(=O)CCCCCCCCC(=O)OC2CC(C)(C)NC(C)(C)C2)CC(C)(C)N1,0.485% [at 19 µM] (inactive),
CN(C)CC/C=C1/c2ccccc2COc2ccc(CC(=O)O)cc21,,inactive
CCCC(CC)c1ccccc1 (stereo not given),,inactive
CC(C)=CCC/C(C)=C/COC=O,,inactive
C[Si]1(C)O[Si](C)(C)O[Si](C)(C)O[Si](C)(C)O[Si](C)(C)O1,,inactive
